{"source": "PubChem BioAssay", "note": "Several values for one entry are separate records, joined by “and”; a condition that tells them apart may be missing. Identical values can stand only once. Some structures have more than one record in an assay (separate samples or runs), and their calls can disagree. Activity calls are given as the source filed them."}
{"test": "cell viability in Huh7 cells, primary screen, cytotoxicity control for HCV replication inhibitor project, CellTiter-Glo luminescence, basal, 48 h (AID 1143);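 also: Huh7 hepatoma cells carrying a hepatitis C replication reporter with no stimulus; test concentration not given here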", "conditions": "Huh7 HCV replicon, higher = more signal, called active from +8 up or from −8 down"}
{"smiles": "CC(CO)N1C(=O)[C@@H]2C3C(=O)OCCC=C[C@H]3OC23C=CCN(c2ccc(Cl)cc2)C(=O)[C@@H]13", "note": "(some centres undefined)", "z-score": "-0.666 (inactive) and -0.787 (inactive)"}
{"smiles": "CCOC(=O)NN=C1C[C@@H](O)[C@@H](O)[C@@H]2[C@@H]3C(=O)N(Cc4ccc5c(c4)OCO5)C(=O)[C@@H]3CC[C@@H]12", "z-score": "-0.299 (inactive)"}
{"smiles": "C=CCN(C(=O)C(c1cccs1)N(C(=O)/C=C\\C(=O)O)c1ccc(CCO)cc1)C(C)(C)C", "note": "(centres undefined)", "z-score": "-0.243 (inactive) and 0.38 (inactive)"}
{"smiles": "C=CCN(C(=O)C(c1cccs1)N(C(=O)/C=C\\C(=O)O)c1c(Cl)cccc1CO)C(C)(C)C", "note": "(centres undefined)", "z-score": "0.389 (inactive) and 0.124 (inactive)"}
{"smiles": "C=CCN(CCCCC)C(=O)C1N(c2c(Cl)cccc2CO)C(=O)C2C(C(=O)O)C3C=CC21O3", "note": "(centres undefined)", "z-score": "0.0928 (inactive) and -0.313 (inactive)"}
{"smiles": "C=CCN(CCCC)C(=O)C(c1cccs1)N(CCOCCO)C(=O)/C=C\\C(=O)O", "note": "(centres undefined)", "z-score": "-0.259 (inactive) and -0.0074 (inactive)"}
{"smiles": "CCCCCN1CC=CC23O[C@@H]4C=CCCOC(=O)C4[C@H]2C(=O)N(C(C)CO)[C@@H]3C1=O", "note": "(some centres undefined)", "z-score": "-0.153 (inactive) and 0.0164 (inactive)"}
{"smiles": "COC(=O)[C@H](C)NC(=O)CCC1CC(OC(=O)NCCc2ccc(F)cc2)CC2(CCCC(COC(=O)NCCCN3CCCC3=O)O2)O1", "note": "(some centres undefined)", "z-score": "-0.959 (inactive)"}
{"smiles": "COC(=O)C1=C(C)N(Cc2ccccc2)C2=C(C(C)=O)C[C@@](O)(C(=O)OC)C(=O)N2[C@@H]1c1ccccc1", "z-score": "-0.451 (inactive) and -1.18 (inactive)"}
{"smiles": "C=CCN(CCCCC)C(=O)C(c1cccs1)N(C(=O)/C=C\\C(=O)O)c1c(Cl)cccc1CO", "note": "(centres undefined)", "z-score": "0.497 (inactive) and 0.165 (inactive)"}
{"smiles": "CC(C)CON=C1C[C@@H](O)[C@@H](O)[C@@H]2[C@@H]3C(=O)N(c4cccc(Oc5ccccc5)c4)C(=O)[C@@H]3CC[C@H]12", "z-score": "-0.158 (inactive)"}
{"smiles": "C=CCN(C(=O)C(c1cccs1)N(C(=O)/C=C\\C(=O)O)C(C)(C)CO)c1ccc(OC)cc1", "note": "(centres undefined)", "z-score": "-1.8 (inactive) and -0.679 (inactive)"}
{"smiles": "CCCNC(=O)OC[C@H]1O[C@H](CCON=C(C)CCN2CCc3nc(-c4ccccc4)c(-c4ccccc4)cc3C2)C=C[C@@H]1Oc1ccc(OC)cc1", "z-score": "-0.81 (inactive)"}
{"smiles": "C=CC[C@@H](O)c1ccc(O)c(F)c1", "z-score": "0.504 (inactive) and -1.51 (inactive)"}
{"smiles": "C=CCN(Cc1ccccc1)C(=O)C(c1cccs1)N(C(=O)/C=C\\C(=O)O)c1c(Cl)cccc1CO", "note": "(centres undefined)", "z-score": "-0.109 (inactive) and 0.446 (inactive)"}
{"smiles": "CC(C)[Si]1(C(C)C)OCc2cc(CCCc3cc4c(c(CCc5ccccc5)n3)[Si](C(C)C)(C(C)C)OC4)nc(CCc3ccccc3)c21", "z-score": "-0.871 (inactive) and 0.114 (inactive)"}
{"smiles": "COC(=O)[C@@]1(Cc2ccc(F)cc2)[C@H]2c3cc(C(=O)N4CCCC4)n(Cc4c(CO)[nH]cc(C)c4=O)c3C[C@H]2CN1C(=O)c1ccccc1", "z-score": "-1.28 (inactive) and -0.88 (inactive)"}
{"smiles": "C=CCN(C(=O)C1N(c2ccc(CCO)cc2)C(=O)C2C(C(=O)O)C3C=CC21O3)c1ccc(OC)cc1", "note": "(centres undefined)", "z-score": "-0.0172 (inactive) and -1.2 (inactive)"}
{"smiles": "C=CCN(C(=O)C1N(CCOCCO)C(=O)C2C(C(=O)O)C3C=CC21O3)C(C)(C)C", "note": "(centres undefined)", "z-score": "-0.773 (inactive) and -0.325 (inactive)"}
{"smiles": "CCOC(=O)c1ccc(NC(=O)O[C@H]2[C@H](OC(=O)Nc3ccccc3)[C@H](OC(=O)Nc3ccccc3)[C@@H](OC)O[C@@H]2CO)cc1", "z-score": "-4.37 (inactive) and -5.71 (inactive)"}
{"smiles": "CC(C)=NOCc1ccc(-c2cn([C@@H]3COC[C@H]3O)nn2)cc1", "z-score": "0.164 (inactive)"}
{"smiles": "C[C@@H]1CC[C@H]2C(=O)O[C@H](CN=[N+]=[N-])CN2[C@H]1c1ccc(Br)cc1", "z-score": "-2.85 (inactive) and -0.512 (inactive)"}
{"smiles": "C=CCN1C(=O)[C@]2(O[C@H](CCn3cc(CCO)nn3)[C@@H]([Si](C)(C)c3ccc(OC)cc3)[C@@H]2C)c2cc(N3C(=O)c4cccc5cccc3c45)ccc21", "z-score": "-8.04 (active) and -7.97 (inactive)"}
{"smiles": "CC(CO)N1C(=O)[C@@H]2C3C(=O)OCCC=C[C@H]3OC23C=CCN(Cc2ccccc2)C(=O)[C@@H]13", "note": "(some centres undefined)", "z-score": "-0.783 (inactive) and 0.124 (inactive)"}
{"smiles": "C=CCN(C(=O)C1N(c2c(Cl)cccc2CO)C(=O)C2C(C(=O)O)C3C=CC21O3)C(C)(C)C", "note": "(centres undefined)", "z-score": "-0.488 (inactive) and 0.0489 (inactive)"}
{"smiles": "O=C1C[C@]2(c3ccc([N+](=O)[O-])cc3)C(=O)N(Cc3ccccc3)c3cc(CO)ccc3[C@H]2N1C1CCCCC1", "z-score": "0.282 (inactive) and -5.67 (inactive)"}
{"smiles": "C[C@@H](ON=C1[C@H]2CCn3c(=O)n(-c4ccccc4)c(=O)n3[C@H]2[C@H](O)[C@@H]2O[C@H]12)c1cn([C@H](CO)Cc2ccccc2)nn1", "z-score": "1.13 (inactive)"}
{"smiles": "C=CCN(CCCC)C(=O)C1N(C(C)(C)CO)C(=O)C2C(C(=O)O)C3C=CC21O3", "note": "(centres undefined)", "z-score": "0.194 (inactive) and -0.11 (inactive)"}
{"smiles": "COC(=O)[C@@]1(Cc2ccccc2)[C@H]2c3cc(C(=O)N(C)C)n(C[C@H](O)CO)c3C[C@H]2CN1C(=O)c1ccccc1", "z-score": "0.0129 (inactive) and 0.255 (inactive)"}
{"smiles": "C[C@@H]1CN2[C@@H](CC[C@@H](C)[C@@H]2c2ccc(Br)cc2)C(=O)O1", "z-score": "0.482 (inactive) and -0.656 (inactive)"}
{"smiles": "COC(=O)C1=C(C)N(Cc2ccccc2)[C@]23O[C@](C(=O)OC)(C(=O)N2[C@@H]1c1ccccc1)[C@@H](C(=O)OC)[C@H]3C(=O)OC", "z-score": "0.36 (inactive) and 0.333 (inactive)"}
{"smiles": "C=CCN(Cc1ccccc1)C(=O)C1N(c2ccc(CCO)cc2)C(=O)C2C(C(=O)O)C3C=CC21O3", "note": "(centres undefined)", "z-score": "0.012 (inactive) and -0.668 (inactive)"}
{"smiles": "CCOC(=O)C[C@H]1[C@H](OC(=O)c2ccccc2-c2ccccc2)[C@@H](NC(=O)Cc2ccc(OC)cc2)c2cc(OCCCO)ccc2N1C(=O)c1ccc2ccccc2n1", "z-score": "-0.319 (inactive) and 0.66 (inactive)"}
{"smiles": "CC(C)CCN1CCc2nc(-c3ccccc3)c3c(c2C1)CO[C@@H](C)C3", "z-score": "0.267 (inactive)"}
{"smiles": "CCOC(=O)[C@@H]1CC=C2CC1C(=O)N1CCC[C@@H]1[C@H]2O[Si](C)(C)C(C)(C)C", "note": "(some centres undefined)", "z-score": "0.856 (inactive) and -3.46 (inactive)"}
{"smiles": "COC(=O)[C@@]1(Cc2ccc(OC)cc2)[C@H]2c3cc(C(=O)N(C)C)n(Cc4ccc(O)c(OC)c4)c3C[C@H]2CN1C(=O)c1ccccc1", "z-score": "-1.03 (inactive) and -2.86 (inactive)"}
{"smiles": "CO[C@H]1COC(=O)CC=C[C@H](C)[C@H](OC)COC(=O)[C@@H](C)COC(=O)CC=C[C@@H]1C", "z-score": "1.08 (inactive) and -0.441 (inactive)"}
{"smiles": "CCOC(=O)C[C@H]1[C@H](OC(=O)c2ccccc2-c2ccccc2)[C@@H](NC(=O)c2ccccc2)c2cc(OCCCO)ccc2N1C(=O)c1ccc2ccccc2n1", "z-score": "-0.616 (inactive) and 0.662 (inactive)"}
{"smiles": "C=CCN(CCCC)C(=O)C1N(c2c(Cl)cccc2CO)C(=O)C2C(C(=O)O)C3C=CC21O3", "note": "(centres undefined)", "z-score": "-0.0286 (inactive) and -0.784 (inactive)"}
